# Article PMC7862700, “An all-to-all approach to the identification of sequence-specific readers for epigenetic DNA modifications on cytosine”
# How the values were obtained:
# Experiment in all cases: DAPPL (digital affinity profiling via proximity ligation, sequencing); 10 mM Tris-HCl pH 7.5, 50 mM NaCl, 1 mM DTT, 4% glycerol, room temperature, 30 min; GST-TFs on glutathione beads, 16-mer random dsDNA library, 0.1% formaldehyde crosslink after washing; high values mean tight binding
# FLI1 = target: T1, FLI1 (Homo sapiens, UniProt Q01543 1-452); settings: protein: recombinant; tags: N-terminal GST; dsDNA, one strand shown
# T1 sequence: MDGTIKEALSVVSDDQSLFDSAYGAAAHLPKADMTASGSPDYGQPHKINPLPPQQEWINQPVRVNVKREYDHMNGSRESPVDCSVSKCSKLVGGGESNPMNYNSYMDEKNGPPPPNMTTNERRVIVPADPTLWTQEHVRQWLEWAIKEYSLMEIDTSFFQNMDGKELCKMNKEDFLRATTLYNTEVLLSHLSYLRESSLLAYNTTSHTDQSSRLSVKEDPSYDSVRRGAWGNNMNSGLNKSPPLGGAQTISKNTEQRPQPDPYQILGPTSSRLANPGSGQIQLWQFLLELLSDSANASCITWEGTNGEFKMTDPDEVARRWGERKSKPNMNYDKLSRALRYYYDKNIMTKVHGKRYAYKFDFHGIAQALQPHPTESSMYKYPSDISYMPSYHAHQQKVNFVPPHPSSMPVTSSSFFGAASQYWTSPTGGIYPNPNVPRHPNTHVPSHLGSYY
# Method in brief: (§1)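 After expression in yeast as GST fusions, human transcription factors were bound to glutathione beads, DNA-barcoded and mixed with a tag-only sample. The pools were incubated with 200 nmole of a 16-mer random double-stranded DNA library in Tris/NaCl/DTT/glycerol buffer (30 min, room temperature), washed and crosslinked with 0.1% formaldehyde. Proximity ligation with BsaI/T4 ligase ran for 1 h at 37 °C, before PCR amplification and sequencing on an Illumina NextSeq500. Binding signal is a hexamer's read frequency for a factor divided by its frequency for the tag-only sample.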
# ELK1 = target: T2, ELK1 (Homo sapiens, UniProt P19419 1-428); settings: protein: recombinant; tags: N-terminal GST; dsDNA, one strand shown
# T2 sequence: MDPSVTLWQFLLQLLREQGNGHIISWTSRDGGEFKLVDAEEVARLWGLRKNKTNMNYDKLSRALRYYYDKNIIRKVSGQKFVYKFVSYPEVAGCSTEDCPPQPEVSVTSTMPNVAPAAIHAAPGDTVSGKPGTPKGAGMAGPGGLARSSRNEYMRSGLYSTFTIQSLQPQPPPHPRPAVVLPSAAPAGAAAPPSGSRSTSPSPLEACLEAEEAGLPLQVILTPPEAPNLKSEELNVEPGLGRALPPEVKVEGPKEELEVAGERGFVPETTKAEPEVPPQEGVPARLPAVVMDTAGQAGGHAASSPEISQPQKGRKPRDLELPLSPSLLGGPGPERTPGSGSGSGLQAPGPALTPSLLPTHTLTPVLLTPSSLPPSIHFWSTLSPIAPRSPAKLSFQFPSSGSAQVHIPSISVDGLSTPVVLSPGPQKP
# Method in brief: as §1
# GABPA = target: T3, GABPA (Homo sapiens, UniProt Q06546 1-454); settings: protein: recombinant; tags: N-terminal GST; dsDNA, one strand shown
# T3 sequence: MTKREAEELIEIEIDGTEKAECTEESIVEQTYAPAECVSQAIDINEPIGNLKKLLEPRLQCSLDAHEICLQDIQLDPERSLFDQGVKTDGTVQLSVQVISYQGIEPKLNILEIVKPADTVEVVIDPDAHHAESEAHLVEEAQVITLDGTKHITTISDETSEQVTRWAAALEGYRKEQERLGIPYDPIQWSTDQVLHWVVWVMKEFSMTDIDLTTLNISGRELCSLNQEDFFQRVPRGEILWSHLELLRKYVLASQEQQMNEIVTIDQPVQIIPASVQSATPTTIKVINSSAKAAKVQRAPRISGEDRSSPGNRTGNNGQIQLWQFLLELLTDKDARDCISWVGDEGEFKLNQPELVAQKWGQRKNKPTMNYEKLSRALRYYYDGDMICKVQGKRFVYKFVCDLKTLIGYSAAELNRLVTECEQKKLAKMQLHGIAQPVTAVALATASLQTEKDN
# Method in brief: as §1
# ERG = target: T4, ERG (Homo sapiens, UniProt P11308 1-479); settings: protein: recombinant; tags: N-terminal GST; dsDNA, one strand shown
# T4 sequence: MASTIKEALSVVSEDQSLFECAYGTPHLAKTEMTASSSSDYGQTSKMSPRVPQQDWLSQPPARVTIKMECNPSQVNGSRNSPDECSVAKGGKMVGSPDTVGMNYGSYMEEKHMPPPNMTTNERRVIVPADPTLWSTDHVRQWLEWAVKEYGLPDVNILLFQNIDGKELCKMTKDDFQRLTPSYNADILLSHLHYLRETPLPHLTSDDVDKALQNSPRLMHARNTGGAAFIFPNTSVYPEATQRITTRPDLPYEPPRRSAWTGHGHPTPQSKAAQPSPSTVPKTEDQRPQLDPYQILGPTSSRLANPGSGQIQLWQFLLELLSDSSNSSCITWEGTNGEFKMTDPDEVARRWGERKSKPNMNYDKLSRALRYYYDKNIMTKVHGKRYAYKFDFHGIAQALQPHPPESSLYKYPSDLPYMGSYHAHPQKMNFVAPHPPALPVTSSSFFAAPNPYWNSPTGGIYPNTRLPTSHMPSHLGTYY
# Method in brief: as §1
# ELF1 = ELF1 (Homo sapiens, UniProt P32519 1-619); settings: protein: recombinant; tags: N-terminal GST; dsDNA, one strand shown
# Method in brief: as §1
# EHF = target: T5, EHF (Homo sapiens, UniProt Q9NZC4 1-300); settings: protein: recombinant; tags: N-terminal GST; dsDNA, one strand shown
# T5 sequence: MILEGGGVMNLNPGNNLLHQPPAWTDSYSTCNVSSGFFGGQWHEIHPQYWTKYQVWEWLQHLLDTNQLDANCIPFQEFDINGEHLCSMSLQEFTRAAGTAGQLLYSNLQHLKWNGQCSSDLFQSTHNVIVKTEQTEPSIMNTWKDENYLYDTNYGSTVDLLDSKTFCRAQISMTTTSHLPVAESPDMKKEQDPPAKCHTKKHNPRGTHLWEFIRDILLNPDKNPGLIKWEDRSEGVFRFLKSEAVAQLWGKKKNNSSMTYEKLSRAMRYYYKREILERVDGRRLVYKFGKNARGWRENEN
# Method in brief: as §1
# SPI1 = SPI1 (Homo sapiens, UniProt P17947 1-270); settings: protein: recombinant; tags: N-terminal GST; dsDNA, one strand shown
# Method in brief: as §1
# SPIB = SPIB (Homo sapiens, UniProt Q01892 1-262); settings: protein: recombinant; tags: N-terminal GST; dsDNA, one strand shown
# Method in brief: as §1
# ELK3 = target: T6, ELK3 (Homo sapiens, UniProt P41970 1-407); settings: protein: recombinant; tags: N-terminal GST; dsDNA, one strand shown
# T6 sequence: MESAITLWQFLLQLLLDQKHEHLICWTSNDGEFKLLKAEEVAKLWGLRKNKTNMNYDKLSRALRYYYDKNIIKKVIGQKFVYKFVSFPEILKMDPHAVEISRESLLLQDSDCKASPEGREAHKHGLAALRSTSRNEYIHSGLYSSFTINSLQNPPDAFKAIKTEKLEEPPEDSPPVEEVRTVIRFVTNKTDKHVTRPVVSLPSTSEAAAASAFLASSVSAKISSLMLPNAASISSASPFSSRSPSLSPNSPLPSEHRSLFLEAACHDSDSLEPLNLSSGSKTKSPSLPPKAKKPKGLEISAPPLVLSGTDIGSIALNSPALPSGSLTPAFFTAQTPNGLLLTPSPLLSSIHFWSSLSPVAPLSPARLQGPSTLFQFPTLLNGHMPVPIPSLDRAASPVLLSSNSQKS
# Method in brief: as §1
# FEV = target: T7, FEV (Homo sapiens, UniProt Q99581 1-238); settings: protein: recombinant; tags: N-terminal GST; dsDNA, one strand shown
# T7 sequence: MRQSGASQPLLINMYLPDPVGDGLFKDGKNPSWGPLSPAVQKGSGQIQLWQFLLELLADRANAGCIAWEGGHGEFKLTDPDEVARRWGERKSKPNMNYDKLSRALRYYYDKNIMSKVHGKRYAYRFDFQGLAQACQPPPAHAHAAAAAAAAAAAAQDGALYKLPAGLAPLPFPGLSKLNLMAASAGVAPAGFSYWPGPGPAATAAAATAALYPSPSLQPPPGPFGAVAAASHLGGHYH
# Method in brief: as §1
# ETV5 = ETV5 (Homo sapiens, UniProt P41161 1-510); settings: protein: recombinant; tags: N-terminal GST; dsDNA, one strand shown
# Method in brief: as §1
# HSF1 = HSF1 (Homo sapiens, UniProt Q00613 1-529); settings: protein: recombinant; tags: N-terminal GST; chain copies: 3; dsDNA, one strand shown
# Method in brief: as §1
# SPIC = target: T8, SPIC (Homo sapiens, UniProt Q8N5J4 1-248); settings: protein: recombinant; tags: N-terminal GST; dsDNA, one strand shown
# T8 sequence: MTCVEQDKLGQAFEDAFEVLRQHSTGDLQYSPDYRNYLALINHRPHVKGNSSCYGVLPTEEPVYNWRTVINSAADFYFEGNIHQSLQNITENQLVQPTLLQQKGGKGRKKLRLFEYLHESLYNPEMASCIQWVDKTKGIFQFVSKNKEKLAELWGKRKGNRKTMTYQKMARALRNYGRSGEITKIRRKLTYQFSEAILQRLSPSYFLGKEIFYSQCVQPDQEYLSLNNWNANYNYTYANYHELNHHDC
# Method in brief: as §1
# ELF4 = ELF4 (Homo sapiens, UniProt Q99607 1-663); settings: protein: recombinant; tags: N-terminal GST; dsDNA, one strand shown
# Method in brief: as §1
# ELK4 = target: T9, ELK4 (Homo sapiens, UniProt P28324-2 1-405); settings: protein: recombinant; tags: N-terminal GST; dsDNA, one strand shown
# T9 sequence: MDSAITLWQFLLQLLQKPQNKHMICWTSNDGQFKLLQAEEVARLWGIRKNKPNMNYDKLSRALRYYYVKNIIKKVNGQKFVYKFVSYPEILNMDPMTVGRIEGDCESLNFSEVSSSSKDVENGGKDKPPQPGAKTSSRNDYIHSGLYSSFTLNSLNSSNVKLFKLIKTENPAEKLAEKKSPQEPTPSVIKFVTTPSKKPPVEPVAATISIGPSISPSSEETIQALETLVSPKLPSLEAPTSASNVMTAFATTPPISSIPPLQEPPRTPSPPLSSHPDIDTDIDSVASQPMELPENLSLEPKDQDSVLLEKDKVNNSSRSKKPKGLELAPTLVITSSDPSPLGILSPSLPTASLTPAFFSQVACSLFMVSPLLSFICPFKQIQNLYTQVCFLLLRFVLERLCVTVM
# Method in brief: as §1
# ETV2 = target: T10, ETV2 (Homo sapiens, UniProt O00321 1-342); settings: protein: recombinant; tags: N-terminal GST; dsDNA, one strand shown
# T10 sequence: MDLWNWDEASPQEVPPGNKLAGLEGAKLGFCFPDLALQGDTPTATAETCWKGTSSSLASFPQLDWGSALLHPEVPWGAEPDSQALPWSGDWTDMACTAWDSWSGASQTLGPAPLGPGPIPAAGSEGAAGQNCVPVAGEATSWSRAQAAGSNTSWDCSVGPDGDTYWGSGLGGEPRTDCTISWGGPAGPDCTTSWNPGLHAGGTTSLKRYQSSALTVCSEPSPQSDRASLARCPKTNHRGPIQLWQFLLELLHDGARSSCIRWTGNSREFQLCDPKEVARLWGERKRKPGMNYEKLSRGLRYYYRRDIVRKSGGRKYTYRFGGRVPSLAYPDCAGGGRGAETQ
# Method in brief: as §1
# ELF3 = target: T11, ELF3 (Homo sapiens, UniProt P78545 1-371); settings: protein: recombinant; tags: N-terminal GST; dsDNA, one strand shown
# T11 sequence: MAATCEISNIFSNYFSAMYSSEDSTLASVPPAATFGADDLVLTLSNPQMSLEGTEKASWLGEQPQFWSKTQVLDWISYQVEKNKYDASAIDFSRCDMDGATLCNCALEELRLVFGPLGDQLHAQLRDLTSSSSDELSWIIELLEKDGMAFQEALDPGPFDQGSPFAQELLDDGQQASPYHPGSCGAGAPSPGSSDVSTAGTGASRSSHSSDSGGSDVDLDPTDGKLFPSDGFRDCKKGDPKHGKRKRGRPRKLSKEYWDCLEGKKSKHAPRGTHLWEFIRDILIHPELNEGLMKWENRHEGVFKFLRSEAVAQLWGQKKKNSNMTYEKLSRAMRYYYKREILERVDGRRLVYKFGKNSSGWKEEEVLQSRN
# Method in brief: as §1
# CRX = CRX (Homo sapiens, UniProt O43186 1-299); settings: protein: recombinant; tags: N-terminal GST; dsDNA, one strand shown
# Method in brief: as §1
# ETV1 = ETV1 (Homo sapiens, UniProt P50549 1-477); settings: protein: recombinant; tags: N-terminal GST; dsDNA, one strand shown
# Method in brief: as §1
# Chain of ETV5 (P41161 whole entry): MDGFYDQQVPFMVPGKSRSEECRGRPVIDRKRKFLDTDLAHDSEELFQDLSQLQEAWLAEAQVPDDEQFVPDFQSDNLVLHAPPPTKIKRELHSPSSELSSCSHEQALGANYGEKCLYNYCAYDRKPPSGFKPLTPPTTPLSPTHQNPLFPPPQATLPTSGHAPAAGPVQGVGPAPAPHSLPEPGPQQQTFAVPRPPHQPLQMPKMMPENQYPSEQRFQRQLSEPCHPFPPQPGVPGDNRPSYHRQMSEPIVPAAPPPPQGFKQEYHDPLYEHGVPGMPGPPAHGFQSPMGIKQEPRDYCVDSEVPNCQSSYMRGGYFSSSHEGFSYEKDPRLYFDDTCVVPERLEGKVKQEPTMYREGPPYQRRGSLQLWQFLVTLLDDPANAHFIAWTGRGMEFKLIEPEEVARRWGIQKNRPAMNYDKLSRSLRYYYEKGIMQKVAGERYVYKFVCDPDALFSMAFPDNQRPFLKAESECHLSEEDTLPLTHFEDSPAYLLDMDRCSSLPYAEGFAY
# Chain of CRX (O43186 whole entry): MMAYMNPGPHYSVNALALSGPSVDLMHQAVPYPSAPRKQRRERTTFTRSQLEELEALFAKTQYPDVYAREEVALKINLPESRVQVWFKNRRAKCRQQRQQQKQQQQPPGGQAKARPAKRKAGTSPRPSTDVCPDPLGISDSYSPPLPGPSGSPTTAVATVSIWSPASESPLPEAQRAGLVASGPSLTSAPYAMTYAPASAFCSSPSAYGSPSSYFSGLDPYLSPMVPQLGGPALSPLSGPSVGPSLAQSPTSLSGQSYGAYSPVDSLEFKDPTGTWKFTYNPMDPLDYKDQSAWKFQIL
# Chain of ELF4 (Q99607 whole entry): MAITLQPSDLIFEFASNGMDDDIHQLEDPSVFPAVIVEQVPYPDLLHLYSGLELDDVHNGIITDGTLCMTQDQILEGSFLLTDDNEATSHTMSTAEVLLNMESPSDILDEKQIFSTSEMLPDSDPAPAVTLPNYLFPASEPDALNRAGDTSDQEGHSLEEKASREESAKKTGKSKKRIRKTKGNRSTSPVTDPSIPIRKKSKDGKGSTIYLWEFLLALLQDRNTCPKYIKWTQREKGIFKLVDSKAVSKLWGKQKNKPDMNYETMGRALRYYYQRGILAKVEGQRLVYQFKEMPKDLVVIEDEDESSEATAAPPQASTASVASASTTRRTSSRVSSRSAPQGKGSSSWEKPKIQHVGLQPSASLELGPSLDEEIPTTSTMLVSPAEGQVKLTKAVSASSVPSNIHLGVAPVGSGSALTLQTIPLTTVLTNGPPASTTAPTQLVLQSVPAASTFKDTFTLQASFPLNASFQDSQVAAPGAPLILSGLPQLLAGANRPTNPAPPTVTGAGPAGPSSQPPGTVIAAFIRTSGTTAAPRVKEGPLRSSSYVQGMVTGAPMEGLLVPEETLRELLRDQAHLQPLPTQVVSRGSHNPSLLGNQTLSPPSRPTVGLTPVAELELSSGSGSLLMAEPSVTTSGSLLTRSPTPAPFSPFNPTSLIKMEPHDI
# Chain of ELF1 (P32519 whole entry): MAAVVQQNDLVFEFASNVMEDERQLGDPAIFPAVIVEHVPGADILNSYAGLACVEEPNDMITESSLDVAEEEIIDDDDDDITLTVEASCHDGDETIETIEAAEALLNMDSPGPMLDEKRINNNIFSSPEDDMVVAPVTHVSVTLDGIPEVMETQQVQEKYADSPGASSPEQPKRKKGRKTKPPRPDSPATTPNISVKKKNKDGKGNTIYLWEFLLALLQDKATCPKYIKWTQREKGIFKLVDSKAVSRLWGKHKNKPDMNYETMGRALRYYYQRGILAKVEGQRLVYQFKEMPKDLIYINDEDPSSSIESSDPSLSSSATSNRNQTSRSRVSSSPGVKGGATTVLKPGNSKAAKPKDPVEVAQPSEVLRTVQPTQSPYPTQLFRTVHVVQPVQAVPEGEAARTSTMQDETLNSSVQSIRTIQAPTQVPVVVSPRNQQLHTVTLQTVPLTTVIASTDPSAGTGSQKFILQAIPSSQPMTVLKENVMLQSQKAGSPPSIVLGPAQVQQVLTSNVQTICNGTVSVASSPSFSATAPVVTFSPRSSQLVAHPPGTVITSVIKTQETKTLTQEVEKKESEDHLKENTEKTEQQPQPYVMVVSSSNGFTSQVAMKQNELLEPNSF
# Chain of SPIB (Q01892 whole entry): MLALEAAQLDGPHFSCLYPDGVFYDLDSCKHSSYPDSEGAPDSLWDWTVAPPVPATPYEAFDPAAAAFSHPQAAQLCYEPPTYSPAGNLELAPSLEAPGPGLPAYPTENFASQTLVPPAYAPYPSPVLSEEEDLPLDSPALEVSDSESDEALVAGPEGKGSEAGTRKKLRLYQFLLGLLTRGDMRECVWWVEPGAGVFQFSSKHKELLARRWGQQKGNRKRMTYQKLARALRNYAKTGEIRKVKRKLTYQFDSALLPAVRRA
# Chain of HSF1 (Q00613 whole entry): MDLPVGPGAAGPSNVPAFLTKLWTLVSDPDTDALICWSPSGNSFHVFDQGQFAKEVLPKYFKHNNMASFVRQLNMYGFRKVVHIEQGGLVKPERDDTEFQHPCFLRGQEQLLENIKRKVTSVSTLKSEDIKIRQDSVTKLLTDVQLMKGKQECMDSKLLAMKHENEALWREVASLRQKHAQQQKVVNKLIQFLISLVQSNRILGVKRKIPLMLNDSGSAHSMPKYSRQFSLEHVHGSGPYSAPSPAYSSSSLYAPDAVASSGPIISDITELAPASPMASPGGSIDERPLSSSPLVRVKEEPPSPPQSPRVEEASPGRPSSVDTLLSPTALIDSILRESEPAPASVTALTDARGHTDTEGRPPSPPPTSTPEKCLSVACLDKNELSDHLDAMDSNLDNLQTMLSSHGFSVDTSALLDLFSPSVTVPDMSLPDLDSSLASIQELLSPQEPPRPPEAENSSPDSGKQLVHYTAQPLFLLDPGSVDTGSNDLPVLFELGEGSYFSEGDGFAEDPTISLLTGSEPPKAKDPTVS
# Chain of ETV1 (P50549 whole entry): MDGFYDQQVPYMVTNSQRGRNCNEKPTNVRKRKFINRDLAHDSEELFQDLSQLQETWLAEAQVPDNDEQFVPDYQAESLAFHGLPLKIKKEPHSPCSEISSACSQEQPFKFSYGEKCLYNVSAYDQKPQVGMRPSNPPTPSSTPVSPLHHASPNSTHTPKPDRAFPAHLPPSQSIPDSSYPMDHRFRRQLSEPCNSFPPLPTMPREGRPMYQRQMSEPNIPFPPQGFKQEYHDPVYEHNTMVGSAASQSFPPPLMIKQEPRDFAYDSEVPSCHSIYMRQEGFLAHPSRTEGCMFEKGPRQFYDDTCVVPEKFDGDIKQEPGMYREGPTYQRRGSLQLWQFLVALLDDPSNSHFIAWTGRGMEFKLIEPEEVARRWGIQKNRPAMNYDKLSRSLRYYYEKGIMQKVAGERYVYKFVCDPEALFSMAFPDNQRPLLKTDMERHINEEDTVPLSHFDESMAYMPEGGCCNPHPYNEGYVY
sequence,measurement,setting,value
ACTTTA,binding signal,FLI1,"1.12 fold enrichment (6-mer frequency, TF over GST control)"
same,binding signal,ELK1,"1.26 fold enrichment (6-mer frequency, TF over GST control)"
same,binding signal,GABPA,"1.29 fold enrichment (6-mer frequency, TF over GST control)"
same,binding signal,ERG,"1.17 fold enrichment (6-mer frequency, TF over GST control)"
same,binding signal,ELF1,"1.21 fold enrichment (6-mer frequency, TF over GST control)"
same,binding signal,EHF,"1.2 fold enrichment (6-mer frequency, TF over GST control)"
same,binding signal,SPI1,"1.33 fold enrichment (6-mer frequency, TF over GST control)"
same,binding signal,SPIB,"1.19 fold enrichment (6-mer frequency, TF over GST control)"
same,binding signal,ELK3,"1.22 fold enrichment (6-mer frequency, TF over GST control)"
same,binding signal,FEV,"1.15 fold enrichment (6-mer frequency, TF over GST control)"
same,binding signal,ETV5,"1.21 fold enrichment (6-mer frequency, TF over GST control)"
same,binding signal,HSF1,"1.33 fold enrichment (6-mer frequency, TF over GST control)"
same,binding signal,SPIC,"1.21 fold enrichment (6-mer frequency, TF over GST control)"
same,binding signal,ELF4,"1.23 fold enrichment (6-mer frequency, TF over GST control)"
same,binding signal,ELK4,"1.15 fold enrichment (6-mer frequency, TF over GST control)"
same,binding signal,ETV2,"1.26 fold enrichment (6-mer frequency, TF over GST control)"
same,binding signal,ELF3,"1.23 fold enrichment (6-mer frequency, TF over GST control)"
same,binding signal,CRX,"1.54 fold enrichment (6-mer frequency, TF over GST control)"
same,binding signal,ETV1,"1.21 fold enrichment (6-mer frequency, TF over GST control)"
